This is a sample that favours compounds with a hit; in the whole collection about 2.2% have one here.
Abeta rescue = compounds reversing amyloid beta toxicity in yeast; yeast expressing A-beta42, growth rescue, OD600, 48 h; response scale: 0% DMSO, 100% iron-clioquinol control; Potency, µM (highest dose often 46.1 µM), hits mostly activators; actives 0.063% (n = 410,000); AID 1347071; further: nearly all actives have a fitted effect of over 55% in size
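Yeast A-beta toxicity model in growth medium with pinned compounds, 48 h at 30 C; growth read as absorbance at 600 nm. Normalized to FeCl3/clioquinol equimolar mix (positive) and DMSO (negative).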
TDP-43 yeast inh = rescues yeast growth from TDP-43 toxicity; TDP-43 expressing yeast growth rescue, BacTiter-Glo, 24 h; Potency, µM (titrated, usually from 46.1 µM), hits mostly activators; AID 652104; actives 1.8% (n = 410,000); further: nearly all actives have a fitted effect of over 50% in size
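Cell-based yeast growth screen: TDP-43 expression induced in galactose, inoculum OD600=0.02 after raffinose pregrowth to mid-log. Read-out BacTiter-Glo luminescence at 24 hr, 30 deg C; inhibition of toxicity seen as signal increase.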
aSyn yeast inh = inhibitors of alpha-synuclein toxicity in yeast. Yeast expressing alpha-synuclein, growth rescue, BacTiter-Glo, 24 h. Potency, µM (top dose mostly 46.1 µM), usual class: activators. actives 0.14% (n = 370,000). AID 652106; further: nearly all actives have a fitted effect of over 65% in size
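Screening used galactose-induced yeast with toxic alpha-synuclein levels, exposed to compound for 24 hr at 30 deg C. Cell growth, read with BacTiter-Glo luminescence, gave the measured signal.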
FUS yeast rescue = FUS proteinopathy suppression in yeast | Potency, µM (titrated, usually from 76.6 µM), usual class: activators | AID 1347120 | actives 0.24% (n = 390,000) | S. cerevisiae FUS-expressing, growth rescue, OD600, 24 h; further: nearly all actives have a fitted effect of over 55% in size
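S. cerevisiae expressing FUS from galactose induction served as the toxicity model. Growth after 24hr at 30C, read as absorbance at 600 nm, indicates suppression of toxicity; compounds dosed at several concentrations.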
ERG-DNA inh = inhibitors of human ERG Ets domain-DNA interaction; P11308; fluorescence polarization, His-ERG Ets domain / labelled DNA; Potency, µM (titrated, usually from 76.9 µM), hits mostly inhibitors; actives 0.028% (n = 370,000); AID 624246; active means well fitted inhibition curve with a large enough effect in the polarisation, with a control signal flat; inconclusive means small, poorly fitted or top-dose-only effect, or effect the other way, or a change in a side signal; inactive means no such curve, though single readings can be large or run the other way; the % refers to the polarisation;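 further: polarization taken with two DNA probes labelled with fluorescein and Texas red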
Target sequence (P11308 whole entry, looked up, the tested form may be a part): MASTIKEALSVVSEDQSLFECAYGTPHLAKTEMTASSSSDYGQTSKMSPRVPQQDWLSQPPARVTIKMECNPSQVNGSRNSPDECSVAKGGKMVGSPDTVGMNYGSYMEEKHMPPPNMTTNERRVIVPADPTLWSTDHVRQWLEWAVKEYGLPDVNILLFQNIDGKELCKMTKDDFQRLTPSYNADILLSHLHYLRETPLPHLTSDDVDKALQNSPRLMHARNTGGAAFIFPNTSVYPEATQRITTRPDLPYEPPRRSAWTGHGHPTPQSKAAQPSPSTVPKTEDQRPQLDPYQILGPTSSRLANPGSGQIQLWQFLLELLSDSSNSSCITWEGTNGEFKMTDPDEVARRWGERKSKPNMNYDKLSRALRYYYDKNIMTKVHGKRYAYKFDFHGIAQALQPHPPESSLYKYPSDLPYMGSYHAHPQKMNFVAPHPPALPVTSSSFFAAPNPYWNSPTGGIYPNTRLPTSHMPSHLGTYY
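His-tagged ERG Ets domain (1 uM in the protein solution; 300mM KCl, 50mM Tris-HCl, 1mM EDTA, 1mM DTT, pH 7.5) received compound, then a probe mix of 5 nM fluorescein-DNA and 100nM Texas-615-DNA. Fluorescence polarization was read for both dyes.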
Mito fusion yeast = mitochondrial division inhibition or fusion activation; S. cerevisiae fusion-defective mutant growth rescue, CellTiterGlo 48 h; Potency, µM (top dose mostly 46.1 µM), most hits filed as activators; actives 0.23% (n = 320,000); AID 485298; further: nearly all actives have a fitted effect of over 45% in size
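Growth-rescue viability read-out: after 48 h at the non-permissive 37C in glycerol/ethanol YPEG, yeast mitochondrial fusion mutants are measured by CellTiterGlo luminescence; compounds (23 nl pinned per well) restoring growth score as division inhibitors or fusion activators.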
Hits are given with their value; 0 = inactive; ? = inconclusive; - = no result given; [ ] = another dose, or the depositor's remark. Unless noted, the call rests on the fitted dose curve; in most records, active means well fitted curve in the direction sought with a large enough effect; inconclusive means small, poorly fitted or top-dose-only effect, or another doubt; inactive means no such curve, though single readings can be large; an effect the other way counts as inactive or inconclusive.

SMILES	Abeta rescue	TDP-43 yeast inh	aSyn yeast inh	FUS yeast rescue	ERG-DNA inh	Mito fusion yeast
COc1cccc(CNC(=O)c2ccc3oc(=O)n(Cc4ccccc4)c3c2)c1	?	25.1µM	-	0	0	-
Clc1ccc(N2COC3c4cccc5cccc(c45)C32)cc1 (centres undefined)	0	10µM	0	0	0	0
Cc1ccc2nc(NC(=O)CSc3nccn3Cc3ccccc3)sc2c1	?	?	?	0	0	-
Cc1ccc(C)c(S(=O)(=O)N2CCN(c3nc(-c4cccnc4)nc4ccccc34)CC2)c1	0	15.8µM	0	0	0	?
CCc1ccccc1N1CSC2=C(C#N)C(c3cc(OC)c(OC)cc3OC)CC(=O)N2C1 (centres undefined)	0	0.032µM	0	?	0	0
COc1cc2[nH]c(C(=O)N3CCN(c4ccccc4F)CC3)cc2c(OC)c1OC	0	35µM	0	0	0	0
COC(=O)CCS(=O)(=O)c1nc(-c2ccccc2)cc(C(F)(F)F)n1	0	?	0	0	0	0
Cc1ccc(S(=O)(=O)Nc2ccc(SC(F)F)cc2)c(C)c1	0	0	18µM	-	0	?
COc1ccc([N+](=O)[O-])cc1NC(=O)C(C)OC(=O)Cc1ccc(OC)c(OC)c1 (centres undefined)	0	?	0	-	0	-
C#CCOCCOCCOCCNc1nc(N2CCN(C(=O)CCCCCCCCCCNC(=O)[C@@H](CCSC)n3cc(CCO)nn3)CC2)nc(N2CCN(C(=O)CCCCCCCCCCNC(=O)[C@H](CCCN=C(N)N)n3cc(C[C@@H](C)CC)nn3)CC2)n1	0	0	0	10µM	0	0
CCC(C)Nc1nc(N)c([N+](=O)[O-])c(NCc2ccccc2)n1 (centres undefined)	0	18µM	0	0	0	0
CCOC(=O)c1c(-c2ccccc2)csc1NC(=O)c1nc(S(=O)(=O)CC)ncc1Cl	0	3.98µM	-	0	0	-
O=C(CN1C(=O)CC(c2ccco2)Sc2ccccc21)Nc1ccccc1F (centres undefined)	0	32µM	0	0	0	0
Cc1ccc2c(=O)cc(C(=O)Nc3ccc(S(=O)(=O)N4CCCCC4)cc3)oc2c1	0	0	-	0	0	-
CCN1/C(=C(\O)c2ccccc2)C(=O)c2ccccc2S1(=O)=O	0	?	3.98µM	0	0	0
O=C(CN(CCc1ccccc1)S(=O)(=O)c1cccs1)N1CCOCC1	-	-	-	0	-	-
Cc1cc(C)n2nc(CNS(=O)(=O)c3cccc(Cl)c3)nc2n1	0	0	-	0	0	-
CCc1nc(N2CCN(C(=O)c3ccccc3)CC2)c(C#N)c2c1COC(C)(C)C2	0	20µM	0	0	?	0
Cc1sc2ncnc(Sc3ccccc3C(=O)Nc3ccc(Br)cc3)c2c1C	0	0	0	-	0	?
C=CCC[C@@H](Cc1ccc(F)cc1)C(=O)OC[C@@H]1CCCN1C(=O)[C@@H](CC=C)CC(=O)N(CCO)Cc1ccccc1	0	0	0	20µM	0	-
Cc1nc2ccc(S(=O)(=O)Nc3cc(-c4nc5cccnc5s4)ccc3C)cc2s1	0	0	0	?	0	?
Cc1cccc(CSc2nc(N)c(C#N)c(-c3cccs3)c2C#N)c1	0	?	-	0	0	13µM
Cc1cccc(NC(=O)C(=O)c2cc(C)n(-c3ccccc3)c2C)c1C	0	0	-	0	0	-
CC1=C(C(=O)Nc2ccccc2)C(c2ccc(Br)cc2)n2nc(CCCO)nc2N1 (centres undefined)	0	0	-	0	0	-
S=c1[nH]cc2cnccn12	0	0	0	0	-	-
SMILES	Abeta rescue	TDP-43 yeast inh	aSyn yeast inh	FUS yeast rescue	ERG-DNA inh	Mito fusion yeast
COc1ccc(C)cc1NC(=O)CSCc1ccccc1C	0	12.6µM	0	0	0	0
Oc1cccc(/C=C/c2ccc3cccc(O)c3n2)c1	?	13µM	?	0	0	0
CN(C)C(=O)c1cccc(-c2cnc3c(NC=O)cc(-c4cccc(C(F)(F)F)c4)cn23)c1	0	0	0	28.2µM	-	-
C=CCOc1ccc(/C=C2\SC(=S)N(NS(=O)(=O)c3ccc(C)cc3)C2=O)cc1	0	0	0	0	0	0
Cc1nc2c(Br)c(C)nn2c2c1CCC2	0	11µM	0	0	0	0
COc1ccccc1CNC(=O)CCCn1c(=O)c2ccccc2n(Cc2ccccc2C#N)c1=O	0	0	-	0	0	-
COc1ccccc1CNC(=O)c1c2c(nc3ccccc13)C(=O)N(C1CCCCC1)C2	0	0	-	0	0	-
Cc1ccc(-c2nc(C)sc2CC(=O)OCC(=O)Nc2ccc(F)c(Cl)c2)cc1	?	25µM	0	0	0	-
Cn1ccc2c(-c3ccc4c(c3)OCCO4)cc3c(c21)C1CCC3C1 (centres undefined)	0	?	0	0	-	-
Cc1ccc(-c2nc(N)sc2-c2ccccc2)cc1C	0	16µM	0	-	0	0
CCOC(=O)N1CCN(C(=O)C[C@H]2C[C@@]3(C(=O)OC)C(=C[C@H](C(C)(C)C)O[C@@H]3C)N(CCc3ccc(OC)c(OC)c3)C2=O)CC1	-	-	-	0	-	-
CCCc1cc(=O)[nH]c(-n2[nH]c3c(c2=O)CCCC3)n1	?	0	25.1µM	0	0	0
Cc1ccc(Nc2ccccc2)cc1	0	0	0	0	0	0
Cc1cccc(N2CCN(CCCNC(=O)c3sc4ncccc4c3-n3cccc3)CC2C)c1 (centres undefined)	0	0	-	0	0	-
Cc1ccc2nc(-c3ccccc3)c(Cc3cccc(Cl)c3)n2c1	0	0	0	0	-	-
Cc1ccc(CN2CCN(/N=C\C(Br)=C\c3ccccc3)CC2)cc1	0	12.6µM	0	0	0	?
Cc1ccc(-c2nnc(-c3cccnc3)o2)cc1	0	0	0	0	0	0
CCOc1ccccc1NC(=O)CSc1nc2ccccc2nc1Cc1ccc(C)cc1	0	25µM	-	0	0	-
CCc1cccc(-n2c(=O)c3cccnc3n2CC(=O)NCc2ccccc2Cl)c1	0	0	-	0	0	-
COc1cc2c(cc1OC)CN(c1nc(-c3cccnc3)nc3ccccc13)CC2	0	14.1µM	0	0	0	0
CCCCC(=O)N(C)c1c(CC)nc2c(OCC(=O)c3ccc(Cl)cc3Cl)cccn12	0	0	0	32µM	-	-
Cc1cc(C)c2c(=O)cc(C(=O)NCCc3ccc(S(N)(=O)=O)cc3)oc2c1	0	0	-	0	0	-
CCOc1ccc(CN(C(=O)c2oc3ccccc3c2C)C2CCS(=O)(=O)C2)cc1 (centres undefined)	0	0	0	0	0	0
Cc1ccc(C)c2c1cc(C)c1nnc(SCc3ccccn3)n12	0	11.2µM	-	0	0	0
CCOC(=O)c1ccc(Oc2nc(NC(C)(C)C)nc(N(C)C)n2)cc1	0	22µM	0	0	0	0
COc1ccc(NC(=O)C2Cc3c(-c4ccc(Cl)cc4)ccnc3O2)cc1OC (centres undefined)	0	35µM	0	0	-	-
CSc1ccc(C2c3[nH]c4ccccc4c3CCN2C(=O)c2cc(C)n(C)n2)cc1 (centres undefined)	-	-	-	-	-	0
Nc1ccc2oc(=O)c3ccccc3c2c1	0	12.6µM	0	-	0	0
O=C1C(=Cc2cccc(O)c2O)SC(=S)N1CCCN1CCOCC1	0	0	0	0	-	-

From PubChem BioAssay
